Marburg entry inh = inhibitors of Marburg virus binding or cell entry. Marburg virus pseudotyped entry inhibition, cell reporter. Potency, µM (highest dose often 37.8 µM), for inactives: at the highest dose activity change, negative = inhibition, actives largely listed as inhibitors. AID 540276. 300,000 compounds, 1.8% hits; calls by dose curve; tested in HEK293 cells; also: potency is read from the fitted curve at half-maximal effect; % is scaled to controls: 0 for no effect and ±100 for the full control effect
FMDV inh = blocks foot and mouth disease virus. FMDV antiviral cell-based qHTS. Potency, µM (series often up to 57.9 µM), inactives show top-dose activity change, negative = inhibition, most hits filed as inhibitors. 410,000 compounds, 1.2% hits. AID 1159524; calls by dose curve; tested in HEK293T cells; also: read-out not given here; potency is read from the fitted curve at half-maximal effect; % is scaled to controls: 0 for no effect and ±100 for the full control effect; nearly all actives have a fitted effect of over 45% in size
LASV entry inh = blocks Lassa virus binding to or entry into cells. Lassa virus pseudotype entry inhibition, cell reporter. Potency, µM (titrated, usually from 37.9 µM), inactives show top-dose activity change, negative = inhibition, hits mostly inhibitors. 300,000 compounds, 1.2% hits; calls by dose curve; tested in HEK293 cells; also: potency is read from the fitted curve at half-maximal effect; % is scaled to controls: 0 for no effect and ±100 for the full control effect; nearly all actives have a fitted effect of over 50% in size
HCMV inh = blocks human cytomegalovirus replication; HFF cells, HCMV-luciferase reporter, 72 h; active compounds read low; activity change, negative = inhibition, % at 57.5 µM; 410,000 compounds, 4.5% hits; AID 1259415; in the data active = activity change below about -60%; inconclusive = no clear call, values can overlap the other calls; inactive = above about -39%; also: % is scaled to controls: 0 for no effect and ±100 for the full control effect
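Luciferase read-out from HCMV-luciferase-infected HFFs (MOI 1 PFU/cell) 72 h post infection at 37C; compounds added after 16 h cell attachment; activity normalized between buffer-only basal and Salinomycin (10uM) inhibitor controls.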
SARS PLP yeast = SARS-CoV PLP inhibition in yeast. S. cerevisiae expressing SARS-CoV PLpro, growth rescue. Potency, µM (highest dose often 32.9 µM), without a hit: at the top dose activity, positive = growth rescue, most hits filed as activators. 330,000 compounds, 0.19% hits. AID 485353; calls by dose curve; also: potency is read from the fitted curve at half-maximal effect; 0% is about no effect; nearly all actives have a fitted effect of over 55% in size
HCV inh = inhibitors of hepatitis C virus infection; AID 651820; Potency, µM (highest dose often 41.8 µM), without a hit: at the highest dose activity change, negative = inhibition, hits mostly inhibitors; 340,000 compounds, 3.4% hits; Huh7.5.1 HCVcc-Cre infection, luciferase reporter, 44 h; active = well fitted inhibition curve with a large enough effect; inconclusive = small, poorly fitted or top-dose-only effect, or another doubt; inactive = no such curve, though single readings can be large or run the other way; also: potency is read from the fitted curve at half-maximal effect; % is scaled to controls: 0 for no effect and ±100 for the full control effect
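Reporter virus HCVcc-Cre (~0.5 moi) infects cells exposed to compound; seeding density 1,000 cells/well with 4 h settling beforehand. Luminescence, 15 sec read, taken 44 h post-infection following a 15 min RT substrate incubation.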
Starred values were filed as active, the others as inactive; ? = inconclusive; nt = no result given; [ ] = dose if it differs, or a comment. An excerpt weighted towards active compounds, which were near 8% of everything screened.

SMILES | Marburg entry inh | FMDV inh | LASV entry inh | HCMV inh | SARS PLP yeast | HCV inh
Cc1ccc(C2(c3ccc(C)cc3)CC2C(=O)NC(C)C)cc1 (stereo not given) | 13µM* | -13% | -3%[46.1 µM] | -23 | -2% | -9%
Cc1cc(C(=O)OCC(=O)NCc2ccco2)c(C)n1-c1ccc(F)cc1 | ? | ? | 10µM* | ? | -15% | ?
CC1(C(=O)NS(=O)(=O)c2ccc(F)cc2F)CCN1C(=O)Cc1cccc2ccccc12 (stereo not given) | nt | -15% | nt | 23 | nt | nt
COc1cc(C2C3=C(COC3=O)Oc3cc4c(cc32)OCO4)cc(OC)c1OC(C)=O (stereo not given) | ? | 7% | ? | -69* | nt | 4%
COc1ccc(C(=O)NNc2ccccc2)cc1 | ? | -7% | 1% | -3 | 1% | 24%
Nc1ncnc(NCc2ccc(F)cc2)c1[N+](=O)[O-] | 3%[46.1 µM] | -8% | 0% | -72* | -1% | 5%
CCN(CC)C1CC(=O)N(c2cccc(Cl)c2)C1=O (stereo not given) | 1%[46.1 µM] | -15% | -4%[46.1 µM] | 16 | -23% | 13%
NS(=O)(=O)c1ccc(CCNc2nn3c(-c4cccc(OC(F)(F)F)c4)cnc3s2)cc1 | nt | 22µM* | nt | -98* | nt | nt
COC(=O)[C@]1(CC(C)C)N[C@H](c2ccc(-c3ccc(F)cc3)cc2)[C@@H]2C(=O)N(C)C(=O)[C@@H]21 | nt | ? | nt | 32 | -2% | 14%
CCOCCCn1c(=N)c(C(=O)NC(C)c2ccccc2)cc2c(=O)n3cccc(C)c3nc21 (stereo not given) | ? | ? | -11%[46.1 µM] | -73* | nt | nt
O=C(Nc1cccc(C(F)(F)F)c1)C1CCCCC1 | -19% | -22% | -19% | 21 | -12% | 7%
CN(Cc1ccco1)c1ncncc1-c1cccc(C#N)c1 | nt | -8% | nt | nt | nt | nt
CC(C)Nc1nc(-c2cccnc2)nc(-c2ccccc2)c1C#N | nt | ? | nt | nt | 2% | ?
O=C(CN1C(=O)c2ccccc2C1=O)c1ccccc1 | -6% | 25% | -1% | 36 | -24% | 5%
CCOC(=O)C1(C)CCN1C(=O)c1ccccc1OC(F)(F)F (stereo not given) | nt | -20% | nt | 11 | nt | nt
COc1cc(CNC(C)c2ccccc2)cc(Br)c1OCc1ccccc1 (stereo not given) | 7.9µM* | 0% | ? | -31 | -3% | ?
CC(C)C[C@H]1CNC(=S)N1CC1CCCN1C[C@H](Cc1ccccc1)N1C[C@H](Cc2ccc(O)cc2)N(CC2CCCCCC2)C1=S (stereo not given in full) | nt | ? | nt | -101* | nt | 6.3µM*
COc1ccc2[nH]c3c(=O)n(CCCN4CCOCC4)cnc3c2c1 | nt | -5% | nt | 7 | 0% | 15%
Cc1ncc2c(c1CNC(=O)c1ccc3c(c1)OCO3)CCN(C(=O)c1cnsn1)C2 | nt | 6% | nt | nt | nt | nt
Cc1ccc(NS(=O)(=O)c2cc(NC(=O)c3ccc4c(c3)NC(=O)CS4)ccc2Cl)c(C)c1 | nt | -22% | nt | -94* | 0% | 10µM*
O=C(CSCc1nc2ccccc2[nH]1)N1CCN(c2cccc(Cl)c2)CC1 | ? | 35µM* | -28% | -27 | 0% | -4%
COC(=O)c1sc(NC(=O)c2cc3c(s2)CCCC3)nc1C | 11% | 27% | -22% | -15 | 2% | ?
O=C(N/N=C/c1c[nH]c2ccccc12)C1CC1c1ccccc1 (stereo not given) | ? | ? | 2.8µM* | -17 | 14% | ?
CC(=O)CCSc1ncnc2sc(-c3ccccc3)cc12 | ? | -11% | -9%[46.1 µM] | -112* | -3% | -10%
Cn1c(CN2CCOCC2)nc2cc(NC(=O)c3ccc(F)cc3)ccc21 | -21% | nt | -5% | -75* | 7% | ?
SMILES | Marburg entry inh | FMDV inh | LASV entry inh | HCMV inh | SARS PLP yeast | HCV inh
C[C@@H]1NC(=O)[C@H](CCC(N)=O)NC(=O)c2cc([N+](=O)[O-])cc(I)c2NCCC[C@@H](C(N)=O)NC1=O | 2% | 4% | 4% | -21 | 7% | -5%[8.37 µM]
CN(CCNC(=O)c1c[nH]c2c1ccc1ccccc12)CCNC(=O)c1c[nH]c2c1ccc1ccccc12 | ? | 69% | ? | 7 | nt | ?
CCOC(=O)c1c(CN(C)C)oc2cc(CN(C)C)c(O)c(CSc3ccccc3)c12 | 10µM* | -20% | -10% | -4 | 0% | -22%
CCOC(=O)N/N=C1\C[C@@H](O)[C@@H](O)[C@@H]2[C@@H]3C(=O)N(CC)C(=O)[C@@H]3CC[C@H]12 | 8%[14.2 µM] | nt | nt | nt | nt | nt
Cc1ccc(C(=O)c2ccc(C)cc2)cc1 | -1%[46.1 µM] | 24% | 10%[46.1 µM] | 5 | -5% | -7%
c1ccc2c(c1)nc(-c1ccncc1)n2CCNc1nc(CN2CCCCC2)cs1 | nt | -22% | nt | -9 | 6% | 9%
O=S(=O)(c1ccc(Br)cc1)N1CCN=C1SCc1cccnc1 | nt | -9% | nt | -69* | -2% | 14%
O=c1[nH]cnc2c1sc1nc3c(c(-c4ccc(Cl)cc4)c12)CCC3 | ? | ? | 0% | ? | 4% | 6%
O=C(Nc1ccc(Cl)c(Cl)c1)c1ccc(Cn2cc(Cl)cn2)cc1 | 1% | 24% | nt | -24 | -91% | ?
Cc1nn(CC(=O)Nc2ccc3c(c2)nc(CCN2CCCCC2)n3C)c(=O)c2ccccc12 | ? | -23% | 20% | -63* | -6% | ?
COc1ccc(N2CCN(c3ccc(-c4nc(-c5cccc(C)c5)no4)cc3[N+](=O)[O-])CC2)cc1 | 14%[46.1 µM] | -5% | 25%[46.1 µM] | 4 | nt | nt
O=c1c2ccccc2[nH]c(=S)n1Cc1ccccc1 | 21%[46.1 µM] | 23% | -1%[46.1 µM] | -13 | 3% | -4%
COc1cccc(C(C(=O)NC2CCCC2)N(CCC(C)C)C(=O)CCC(=O)Nc2cc(C)on2)c1 (stereo not given) | ? | -17% | ? | -66* | -1% | -5%
Cc1ccccc1OCCn1c(=S)[nH]c2c(N)ncnc21 | nt | 74% | nt | -80* | -1% | 18%
CCOC(C(=O)OC[C@@H](O)CN(CC)CC)(c1ccccc1)c1ccccc1 | -25% | nt | nt | nt | nt | nt
CC(C)c1ccc(N2C(=O)NC(=O)/C(=C\c3cnc(-c4ccccc4)nc3)C2=O)cc1 | 41% | -11% | 23% | -88* | 10% | 10%
O=C(CSc1nnc(-c2ccccn2)o1)Nc1ccccc1Cl | ? | 60% | nt | 21 | 0% | -1%
CCc1ccc(CN(C)C(=O)c2ccc3c(=O)n4c(nc3c2)CCC4)cc1 | -9% | -2% | -6% | -34 | 3% | 10%
CC(C)c1ccc(-c2noc(SCC(=O)N3CCN(c4ccccc4F)CC3)n2)cc1 | nt | 0% | 8%[46.1 µM] | -1 | nt | nt
COCC(=O)Nc1cc(C(=O)NC2CCc3ccccc32)c2c(c1)nc(-c1ccncc1)n2C (stereo not given) | nt | -16% | nt | nt | nt | nt
C=C(C)[C@@H]1CC=C(CN2CCN(Cc3ccccc3)CC2)CC1 | 10µM* | -2% | ? | 0 | -1% | -12%
CC(C)NC(=O)CSc1nc(Cc2cccs2)nc2ccccc12 | -20% | nt | 0% | -81* | -3% | -26%
COc1ccc(C2(CNC(=O)C(=O)Nc3ccc(C)cc3)CCOCC2)cc1 | ? | 16% | ? | -30 | 0% | 0%
Cc1ccc(C)c(NC(=O)C(Cc2ccccc2)N2Cc3ccccc3C2=O)c1 (stereo not given) | nt | ? | -22%[46.1 µM] | -90* | nt | nt
O=C(NCCN1C(=O)S/C(=C\c2ccc(F)cc2)C1=O)c1cccc(S(=O)(=O)N2CCOCC2)c1 | -37% | -11% | 1% | 8 | -20% | 10µM*
C=C1C(N)CC2CC1C2(C)C (stereo not given) | nt | -2% | nt | nt | nt | nt
CC(C)c1ccc(S(=O)(=O)N2CCC(N3CCN(Cc4ccccc4)C(=O)C3=O)CC2)cc1 | nt | -8% | 12%[46.1 µM] | 7 | nt | nt
